Screening results (PubChem)
An excerpt weighted towards active compounds, which were near 4.6% of everything screened.
TRb-SRC2 inh: TRbeta-SRC2 interaction inhibition. P10828. TRbeta-SRC2 peptide binding, fluorescence polarization; receptor liganded with 1 µM T3. Potency, µM (doses to about 106 µM), hits mostly inhibitors. hit rate 0.065% among 280,000. AID 1469; further: nearly all actives have a fitted effect of over 50% in size
Target sequence (P10828 whole entry, looked up): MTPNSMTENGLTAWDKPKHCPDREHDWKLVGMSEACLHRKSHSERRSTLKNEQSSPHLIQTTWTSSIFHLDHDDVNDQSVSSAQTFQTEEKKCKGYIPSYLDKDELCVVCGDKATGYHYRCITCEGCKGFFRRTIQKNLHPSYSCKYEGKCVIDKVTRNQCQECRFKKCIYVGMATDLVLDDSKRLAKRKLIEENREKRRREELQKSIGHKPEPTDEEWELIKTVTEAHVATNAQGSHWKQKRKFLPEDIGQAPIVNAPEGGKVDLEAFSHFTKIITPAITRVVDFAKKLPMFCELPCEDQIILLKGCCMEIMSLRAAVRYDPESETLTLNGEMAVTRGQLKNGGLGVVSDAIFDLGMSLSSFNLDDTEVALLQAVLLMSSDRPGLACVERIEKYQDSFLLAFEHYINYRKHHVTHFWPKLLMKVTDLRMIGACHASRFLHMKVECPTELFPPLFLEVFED
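Fluorescence polarization of 20 nM Texas Red SRC2 peptide with 0.6 uM human TRb ligand-binding domain, in Tris buffer with 1uM T3 and 5% DMSO. Incubated 5 hr ambient; normalized to unbound and bound controls.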
Tau fluor counter: counter-screen for tau fibril formation inhibitors. tau K18 P301L Alexa594 fluorescence, heparin fibrillization. AID 1463. hit rate 0.93% among 280,000. Potency, µM (top dose mostly 57.7 µM); further: nearly all actives have a fitted effect of over 55% in size
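Human tau K18 P301L (15 uM unlabeled, 0.24 uM Alexa 594-labeled) in 100 mM sodium acetate pH 7 with 20 uM heparin, 6 hr at 37 C. ThT 30 uM added, 1 hr ambient; Alexa 594 FP and total fluorescence read at 555/632 nm.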
Tau fibril FP: tau fibrillization inhibition (FP) | P10636 | K18 P301L tau heparin fibrillization, Alexa594 FP, 6 h | Potency, µM (titrated, usually from 57.7 µM), most hits filed as inhibitors | hit rate 0.39% among 280,000 | AID 1468; further: nearly all actives have a fitted effect of over 55% in size
Target sequence (P10636 561-689 P618L limits assumed): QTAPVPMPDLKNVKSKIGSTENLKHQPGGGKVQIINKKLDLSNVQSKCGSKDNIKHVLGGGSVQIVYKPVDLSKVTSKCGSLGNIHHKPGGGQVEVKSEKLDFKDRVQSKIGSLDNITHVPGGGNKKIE
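Recombinant K18 P301L […], labeled with Alexa 594 at 0.24 uM over 15 uM unlabeled; heparin inducer 20 uM final; 37 C, 6 hr; FP endpoint.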
TR SRC2 fluor cs: Texas Red fluorescence interference in TRb-SRC2 counter-screen. hit rate 0.29% among 280,000. AID 1479. TRb/SRC2 Texas Red total fluorescence interference. Potency, µM (top dose mostly 106 µM); active means well fitted curve in either direction with a large enough effect; inconclusive means small, poorly fitted or top-dose-only effect
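Human TRβ ligand-binding domain (0.6 uM) and Texas Red SRC2 peptide (20 nM) in Tris buffer with 1 uM T3 and 5% DMSO were incubated with pinned compound for 5 hr at ambient temperature. Total fluorescence was computed as S + 2P (555/632 nm).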
Tau fibril ThT: blocks human tau fibril formation measured by thioflavin T | P10636 | hit rate 2.1% among 270,000 | recombinant tau K18 P301L (four-repeat tau fragment), heparin-induced fibrillization, ThT fluorescence | Potency, µM (highest dose often 57.4 µM), hits mostly inhibitors; further: nearly all actives have a fitted effect of over 55% in size
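Heparin-induced fibrillization of the P301L-mutant K18 repeat-domain fragment of human tau was followed by ThT binding in quantitative high-throughput format.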
PNC assembly inh: inhibitors of perinucleolar compartment assembly | hit rate 3.1% among 140,000 | AID 2417 | activity change (PNC), negative = inhibition, % at 10 µM | PC3M PTB-GFP, PNC prevalence imaging, 16 h; hits give low values;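 active means readout at or below -70, meaning at least 70% loss of cells showing the perinucleolar compartment, a nuclear body marking cancer cells; inconclusive means readout between -30 and a set limit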
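PC3M cells stably expressing PTB-GFP, 750–1000 cells/well, treated 16 h at 37 °C with compound (23 nl of library stock), in duplicate. After paraformaldehyde fixation and Hoechst stain, imaged at 20x; PNC prevalence scored by image analysis.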
Numbers stand for hits; . = inactive; ? = inconclusive; / = no result given; [ ] = another dose, or the depositor's remark. Unless noted, the call rests on the fitted dose curve; in most records, active means well fitted curve in the direction sought with a large enough effect; inconclusive means small, poorly fitted or top-dose-only effect, or another doubt; inactive means no such curve, though single readings can be large; an effect the other way counts as inactive or inconclusive.

SMILES | TRb-SRC2 inh | Tau fluor counter | Tau fibril FP | TR SRC2 fluor cs | Tau fibril ThT | PNC assembly inh
CC(=O)c1cc(-c2ccccc2)[nH]c1N1CCOCC1 | . | . | ? | . | 32µM | .
CCc1c(OC(C)=O)c2ccccc2n(C)c1=O | . | . | . | . | . | ?
O=C(O)c1ccc(CSc2nnc(-c3ccncc3)n2-c2ccc(Br)cc2)cc1 | . | . | . | . | . | /
CCOc1ccc(NC(=O)COc2ccc(C(=O)NCCc3ccccc3)cc2)cc1 | . | . | . | . | ? | -105
C=CCc1ccc(OCCOCCOc2ccc(C)cc2[N+](=O)[O-])c(OC)c1 | . | . | . | . | . | .
Cn1c(CN2CCOCC2)c(C#N)c2ccccc21 | . | . | . | . | . | .
COc1ccc(CNC(=O)c2cc(-c3ccc(Br)s3)nc3ccccc23)c(OC)c1 | . | . | ? | . | . | /
Cc1cc2cc(CNS(=O)(=O)c3ccc4ccccc4c3)ccc2n1C | 45µM | . | . | 45µM[fluorescent] | ? | -102
Cc1cc(C(=O)CN2C(=O)NC(CC(C)C)C2=O)c(C)n1-c1ccccc1F (stereo not given) | . | . | . | . | . | /
Cc1[nH]n(-c2ccccc2)c(=O)c1/C=C1/C=c2ccccc2=N1 | . | . | . | . | 2.2µM | /
CC1CCN(c2ccc(/C=C(\C#N)c3nn(-c4ccccc4)c(N)c3C#N)cc2[N+](=O)[O-])CC1 | . | ? | . | . | ? | ?
COC(=O)C(C(=O)OC)C(C[N+](=O)[O-])c1ccc(O)c(OC)c1 (stereo not given) | . | . | . | . | . | .
C/C(Cl)=C\Cn1c(Nc2ccc(C)cc2)nc2c1c(=O)n(C)c(=O)n2C | . | . | . | . | . | -95
COc1ccccc1CN1C(=O)C(=O)c2cccc(C)c21 | . | . | . | . | . | /
CC(C)C(NS(=O)(=O)c1c(Cl)cccc1Cl)C(=O)OCC(=O)c1c[nH]c2ccccc12 (stereo not given) | . | 8.9µM[quencher] | ? | . | . | .
Cc1ccc(-n2nnnc2SCC(=O)N2CCN(C(=O)c3ccco3)CC2)c(C)c1 | . | . | . | . | . | -82.8
Cc1nc(Cl)c(C(=O)Nc2cccc(F)c2)c(C)c1Cl | . | . | . | . | . | /
CCc1c(C)n([O-])c2c([n+]1=O)CCC2 | . | . | . | . | . | -81
O=C(OCc1cc2ccccc2[nH]c1=O)c1ccncc1 | . | . | . | . | . | -100
O=Cc1cn(-c2ccccc2)nc1-c1ccc2c(c1)OCCO2 | . | . | . | . | . | ?
CC1=C/C(=N\OS(=O)(=O)c2ccccc2)C(C(C)C)=CC1=O | . | . | ? | . | 10µM | .
CC(=O)[C@@H]1[C@@H]2C(=O)N(C3CCCCC3)C(=O)[C@@H]2C2c3ccccc3C=CN21 (stereo not given in full) | . | . | . | . | ? | .
CCOC(=O)C1=C(O)c2ccccc2C(=O)/C1=C\c1ccc(C)cc1 | . | . | ? | . | 14.1µM | ?
C=CCn1c(NC(=O)c2ccc(Br)o2)c(S(=O)(=O)c2ccccc2)c2nc3ccccc3nc21 | . | . | ? | . | 20µM | .
O=c1[nH]c(-c2ccco2)nc2sc3c(c12)CCCC3 | . | . | . | . | . | -116
SMILES | TRb-SRC2 inh | Tau fluor counter | Tau fibril FP | TR SRC2 fluor cs | Tau fibril ThT | PNC assembly inh
CC(C)(C)c1ccc(C(=O)NC(=S)Nc2ccc(N3CCOCC3)cc2)cc1 | . | . | . | . | ? | -123
O=C(c1cccnc1)N1CCN(Cc2ccccc2Br)CC1 | . | . | . | . | . | .
CCn1c(O)c(C=NCc2ccccc2)sc1=S | . | . | . | . | . | /
CCOc1ccc(CNC(=O)c2cnc3sc(N4CCOCC4)nn3c2=O)cc1 | . | . | . | . | . | /
COc1ccc2c(c1)CCc1sc(NC(=O)c3ccco3)nc1-2 | . | 14.1µM[quencher] | . | . | 12.6µM | .
Cc1nc(Nc2ccccc2)sc1-c1ccccc1 | . | 7.9µM[quencher] | . | . | ? | .
CCn1c(O)c(C=C2N=c3ccccc3=N2)sc1=S | . | . | . | . | . | /
O=C1CC(Nc2ccc(N3CCOCC3)cc2)C(=O)N1c1ccccc1F (stereo not given) | . | . | . | . | 14.1µM | .
COC(=O)c1ccc(Cl)cc1NC(=O)N1CCC(CN2CCCC2)CC1 | . | . | . | . | . | /
O=C(O)C(S)[C@@H](S)C(=O)O (stereo not given in full) | . | . | 11µM | . | 7.9µM | /
CCOC(=O)Cn1nc(C)c2ccccc2c1=O | . | . | . | . | . | .
Cc1cc(N/N=C/c2ccc(O)c(C)c2O)nc(-c2ccccc2O)n1 | . | 7.9µM[quencher] | ? | ? | ? | .
S=c1[nH]nc(-c2ccccn2)n1/N=C/c1ccccc1 | . | . | . | . | . | ?
O=C(Nc1ccc(Cl)c(Cl)c1)Nc1ccc(Br)cc1F | . | ? | 7.1µM | . | ? | .
O=C(c1ccco1)[C@@H]1[C@@H]2C(=O)N(c3ccc(F)cc3)C(=O)[C@@H]2C2c3ccccc3C=CN21 (stereo not given in full) | . | ? | ? | . | 25µM | .
Cc1cc(C(=O)N/N=C/c2cccnc2)cs1 | . | . | . | . | . | -114
CCOc1ccccc1Nc1nc(-c2sc(NC(=O)c3cccc(Cl)c3)nc2C)cs1 | . | ? | ? | . | ? | .
CC(C)CCNC(=O)Nc1ccc2c(c1)N(C)C(=O)CS2 | . | . | . | . | . | .
O=C(CCNc1ccc(Br)cc1)c1cccc([N+](=O)[O-])c1 | . | 28.2µM[quencher] | ? | . | ? | /
Cc1cccc2c(N=Nc3ccc(S(=O)(=O)Nc4cccc(Cl)c4)cc3[N+](=O)[O-])c(O)[nH]c12 | . | 5.6µM[quencher] | . | . | ? | /
Cc1ccc(C(=O)c2cn(Cc3ccccc3)c3nc(C)ccc3c2=O)cc1 | . | . | . | . | . | /
O=C(O)C1CCCN(S(=O)(=O)c2cccs2)C1 (stereo not given) | . | . | . | . | . | -100
Cc1oc(-c2ccccc2)cc1C(=O)Nc1cccc(/C=C\C(=O)O)c1 | . | . | . | . | . | /
CCn1c(N)c(C(=O)NCc2cccnc2)sc1=S | . | . | . | . | . | .
COC(=O)c1ccccc1NC1=C/C(=N\S(=O)(=O)c2cccs2)c2ccccc2C1=O | ? | ? | . | . | ? | .
CC1(c2ccc(Cl)cc2)CC(C)(C)N(C(=O)c2cccc(F)c2)c2ccccc21 (stereo not given) | . | . | . | . | . | /
CCOC(=O)c1c(C)nc2sc3c(=O)n(-c4ccc(OC)cc4)nnc3c2c1-c1ccc(OC)cc1 | . | . | . | . | . | -106
